Data published in PubChem BioAssay (Tox21).
The source made the active and inactive calls. Where a call stands in place of a potency, no number is given. The call rests on the fitted dose curve; in most records, active means well fitted curve in the direction sought with a large enough effect in the repeat runs; inconclusive means weak or mixed curves; inactive means flat fitted curve, though single readings scatter.

Experiment: qHTS assay to test for compound auto fluorescence at 590 nm (red) in HEK293 cell free culture (AID 720683)
Conditions: cell-free medium autofluorescence, Ex540/Em590 red; series mostly up to 91.3 µM
Procedure, shortened: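 Red-channel autofluorescence of compounds in culture medium (DMEM, 10% FBS), no cells, measured at 540/590 nm. Rose Bengal sodium is the reference fluorophore for equivalence.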
For `CCCCOC(=O)COC(=O)c1ccccc1C(=O)OCCCC`, the outcome was “inactive”.
For `CC(C)(C#N)N=NC(C)(C)C#N`, the outcome was “inactive”.
For `c1ccc(C2CO2)cc1` (stereo not given), the outcome was “inactive”.
For `CC(C)Nc1nc(Cl)nc(NC(C)C)n1`, the outcome was “inactive”.
For `CC(C)CON=O`, the outcome was “inactive”.
With `Clc1cccc(Cl)c1` the outcome was “inactive”.
With `CCCCCCCCCCCCCl` the outcome was “inactive”.
For `COP(=S)(OC)Oc1ccc(Sc2ccc(OP(=S)(OC)OC)cc2)cc1`, the outcome was “inactive”.
With `Nc1ncn[nH]1` the outcome was “inactive”.
For `CC(C)(O)C#N`, the outcome was “inactive”.
For `NC(=O)CN1CCCC1=O`, the outcome was “inactive”.
In the case of `CCNc1nc(Cl)nc(NC(C)(C)C#N)n1`, the outcome is reported as “inactive”.
For `O=C1CCCO1`, the outcome was “inactive”.
With `CCCCCCCC[N+](C)(CCCCCCCC)CCCCCCCC` the outcome was “inactive”.
For `CN(C)c1nc(=O)n(C2CCCCC2)c(=O)n1C`, the outcome was “inactive”.
With `Cn1c(-c2ccccc2)cc(-c2ccccc2)[n+]1C` the outcome was “inactive”.
With `N#CCCCCC#N` the outcome was “inactive”.
For `C[C@]12CCC(=O)C=C1CC[C@@H]1[C@@H]2CC[C@@]2(C)[C@H]1CC[C@]2(C)O`, the outcome was “inactive”.
In the case of `Clc1ccc(C(Cl)(Cl)Cl)cc1`, the outcome is reported as “inactive”.
For `O=P(OCCCl)(OCCCl)OCCCl`, the outcome was “inactive”.
For `CC[n+]1c(-c2ccccc2)c2cc(N)ccc2c2ccc(N)cc21`, the outcome was “inactive”.
In the case of `CCOP(=O)(OCC)OCC`, the outcome is reported as “inactive”.
With `COc1ccc(O)c(C(C)(C)C)c1` the outcome was “inactive”.
For `CN(C)c1ccccc1`, the outcome was “inactive”.
With `CCC1(c2ccc(N)cc2)CCC(=O)NC1=O` (stereo not given) the outcome was “inactive”.
With `CCOP(=S)(OCC)SCn1c(=O)oc2cc(Cl)ccc21` the outcome was “inactive”.
For `CC(C)=CC1C(C(=O)OCc2cccc(Oc3ccccc3)c2)C1(C)C` (stereo not given), the outcome was “inactive”.
In the case of `O=C(O)c1nn(Cc2ccc(Cl)cc2Cl)c2ccccc12`, the outcome is reported as “inactive”.
For `N#Cc1nn(-c2c(Cl)cc(C(F)(F)F)cc2Cl)c(N)c1S(=O)C(F)(F)F` (stereo not given), the outcome was “inactive”.
In the case of `O=NN(c1ccccc1)c1ccccc1`, the outcome is reported as “inactive”.
For `N#Cc1cccnc1`, the outcome was “inactive”.
With `CC(C)COC(=O)c1ccccc1C(=O)OCC(C)C` the outcome was “inactive”.
For `O=[N+]([O-])c1ccc(Nc2ccccc2)cc1`, the outcome was “inactive”.
In the case of `CNC(=O)Oc1cccc2c1OC(C)(C)C2`, the outcome is reported as “inactive”.
For `ClC(Cl)=C(Cl)C(Cl)=C(Cl)Cl`, the outcome was “inactive”.
For `CCCCOCC1CO1` (stereo not given), the outcome was “inactive”.
With `ClCc1ccccn1` the outcome was “inactive”.
In the case of `O=[N+]([O-])/N=C1\NCCN1Cc1ccc(Cl)nc1`, the outcome is reported as “inactive”.

Experiment: qHTS assay to test for compound auto fluorescence at 590 nm (red) in HepG2 cell free culture (AID 720684)
Conditions: cell-free medium autofluorescence, red 540/590 nm; series mostly up to 91.3 µM
Procedure, shortened: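 Steps: dispense MEM/10% FBS medium, no cells; pin compound or DMSO vehicle; read red channel, Ex/Em 540/590 nm. Output given as Rose Bengal sodium equivalents.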
In the case of `CCCCOC(=O)COC(=O)c1ccccc1C(=O)OCCCC`, the outcome is reported as “inactive”.
For `CC(C)(C#N)N=NC(C)(C)C#N`, the outcome was “inactive”.
For `c1ccc(C2CO2)cc1` (stereo not given), the outcome was “inactive”.
For `CC(C)Nc1nc(Cl)nc(NC(C)C)n1`, the outcome was “inactive”.
For `CC(C)CON=O`, the outcome was “inactive”.
In the case of `Clc1cccc(Cl)c1`, the outcome is reported as “inactive”.
With `CCCCCCCCCCCCCl` the outcome was “inactive”.
For `COP(=S)(OC)Oc1ccc(Sc2ccc(OP(=S)(OC)OC)cc2)cc1`, the outcome was “inactive”.
With `Nc1ncn[nH]1` the outcome was “inactive”.
In the case of `CC(C)(O)C#N`, the outcome is reported as “inactive”.
For `NC(=O)CN1CCCC1=O`, the outcome was “inactive”.
With `CCNc1nc(Cl)nc(NC(C)(C)C#N)n1` the outcome was “inactive”.
With `O=C1CCCO1` the outcome was “inactive”.
In the case of `CCCCCCCC[N+](C)(CCCCCCCC)CCCCCCCC`, the outcome is reported as “inactive”.
For `CN(C)c1nc(=O)n(C2CCCCC2)c(=O)n1C`, the outcome was “inactive”.
With `Cn1c(-c2ccccc2)cc(-c2ccccc2)[n+]1C` the outcome was “inactive”.
With `N#CCCCCC#N` the outcome was “inactive”.
With `C[C@]12CCC(=O)C=C1CC[C@@H]1[C@@H]2CC[C@@]2(C)[C@H]1CC[C@]2(C)O` the outcome was “inactive”.
In the case of `Clc1ccc(C(Cl)(Cl)Cl)cc1`, the outcome is reported as “inactive”.
With `O=P(OCCCl)(OCCCl)OCCCl` the outcome was “inactive”.
In the case of `CC[n+]1c(-c2ccccc2)c2cc(N)ccc2c2ccc(N)cc21`, the outcome is reported as “inactive”.
For `CCOP(=O)(OCC)OCC`, the outcome was “inactive”.
With `COc1ccc(O)c(C(C)(C)C)c1` the outcome was “inactive”.
In the case of `CN(C)c1ccccc1`, the outcome is reported as “inactive”.
For `CCC1(c2ccc(N)cc2)CCC(=O)NC1=O` (stereo not given), the outcome was “inactive”.
With `CCOP(=S)(OCC)SCn1c(=O)oc2cc(Cl)ccc21` the outcome was “inactive”.
For `CC(C)=CC1C(C(=O)OCc2cccc(Oc3ccccc3)c2)C1(C)C` (stereo not given), the outcome was “inactive”.
With `O=C(O)c1nn(Cc2ccc(Cl)cc2Cl)c2ccccc12` the outcome was “inactive”.
With `N#Cc1nn(-c2c(Cl)cc(C(F)(F)F)cc2Cl)c(N)c1S(=O)C(F)(F)F` (stereo not given) the outcome was “inactive”.
With `O=NN(c1ccccc1)c1ccccc1` the outcome was “inactive”.
With `N#Cc1cccnc1` the outcome was “inactive”.
For `CC(C)COC(=O)c1ccccc1C(=O)OCC(C)C`, the outcome was “inactive”.
In the case of `O=[N+]([O-])c1ccc(Nc2ccccc2)cc1`, the outcome is reported as “inactive”.
For `CNC(=O)Oc1cccc2c1OC(C)(C)C2`, the outcome was “inactive”.
With `ClC(Cl)=C(Cl)C(Cl)=C(Cl)Cl` the outcome was “inactive”.
For `CCCCOCC1CO1` (stereo not given), the outcome was “inactive”.
With `ClCc1ccccn1` the outcome was “inactive”.
For `O=[N+]([O-])/N=C1\NCCN1Cc1ccc(Cl)nc1`, the outcome was “inactive”.

Experiment: qHTS assay to test for compound auto fluorescence at 460 nm (blue) in HepG2 cell free culture (AID 720685)
Conditions: Cell-free culture medium, blue autofluorescence 405/460 nm; series mostly up to 91.3 µM
Procedure, shortened: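 Compound (23 nL) or DMSO pinned into cell-free MEM with 10% FBS; blue fluorescence read at 405/460 nm excitation/emission, expressed as auto-fluorescence equivalency to triamterene.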
In the case of `CCCCOC(=O)COC(=O)c1ccccc1C(=O)OCCCC`, the Potency is reported as “inactive”.
In the case of `CC(C)(C#N)N=NC(C)(C)C#N`, the Potency is reported as “inactive”.
For `c1ccc(C2CO2)cc1` (stereo not given), the Potency was “inactive”.
In the case of `CC(C)CON=O`, the Potency is reported as “inactive”.
In the case of `Clc1cccc(Cl)c1`, the Potency is reported as “inactive”.
In the case of `COP(=S)(OC)Oc1ccc(Sc2ccc(OP(=S)(OC)OC)cc2)cc1`, the Potency is reported as “inactive”.
In the case of `Nc1ncn[nH]1`, the Potency is reported as “inactive”.
With `NC(=O)CN1CCCC1=O` the Potency was “inactive”.
For `CCNc1nc(Cl)nc(NC(C)(C)C#N)n1`, the Potency was “inactive”.
For `CCCCCCCC[N+](C)(CCCCCCCC)CCCCCCCC`, the Potency was “inactive”.
For `C[C@]12CCC(=O)C=C1CC[C@@H]1[C@@H]2CC[C@@]2(C)[C@H]1CC[C@]2(C)O`, the Potency was “inactive”.
For `Clc1ccc(C(Cl)(Cl)Cl)cc1`, the Potency was “inactive”.
With `O=P(OCCCl)(OCCCl)OCCCl` the Potency was “inactive”.
For `COc1ccc(O)c(C(C)(C)C)c1`, the Potency was “inactive”.
For `CN(C)c1ccccc1`, the Potency was “inactive”.
For `CCC1(c2ccc(N)cc2)CCC(=O)NC1=O` (stereo not given), the Potency was “inactive”.
In the case of `O=C(O)c1nn(Cc2ccc(Cl)cc2Cl)c2ccccc12`, the Potency is reported as “inactive”.
With `N#Cc1nn(-c2c(Cl)cc(C(F)(F)F)cc2Cl)c(N)c1S(=O)C(F)(F)F` (stereo not given) the Potency was “inactive”.
With `CC(C)COC(=O)c1ccccc1C(=O)OCC(C)C` the Potency was “inactive”.
In the case of `O=[N+]([O-])c1ccc(Nc2ccccc2)cc1`, the Potency is reported as “inactive”.
In the case of `CNC(=O)Oc1cccc2c1OC(C)(C)C2`, the Potency is reported as “inactive”.
In the case of `ClC(Cl)=C(Cl)C(Cl)=C(Cl)Cl`, the Potency is reported as “inactive”.
For `CCCCOCC1CO1` (stereo not given), the Potency was “inactive”.
In the case of `ClCc1ccccn1`, the Potency is reported as “inactive”.
